This note sets out measurements from PubChem BioAssay (Tox21).

Test [1] in a line: qHTS assay to identify small molecule agonists of H2AX (AID 1224845; active means well fitted activation curve with a large enough effect in the signal ratio in the repeat runs, not every such curve was filed as active; the % refers to the signal ratio; further: potency means the concentration at half of the fitted maximal effect). In short, it runs like this:
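Phospho-H2AX Ser139 measured by HTRF (ex 320 nm; em 665 and 620 nm) after 24 hr antibody incubation. Compounds, 15 concentrations, 0.76% DMSO, were applied to CHO-K1 cells for 3hr at 37C before lysis.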
(In general: In qHTS, concentration-response curves come from the screen itself.)

Test [2] can be described thus: qHTS assay to identify small molecule agonists of the hypoxia (HIF-1) signaling pathway (AID 1224846; active means well fitted activation curve with a large enough effect in the signal ratio in the repeat runs, not every such curve was filed as active; the % refers to the signal ratio). In short, it runs like this:
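Beta-lactamase FRET read-out (CCF4-AM substrate) from ME-180 cells carrying an HRE-driven bla reporter, after 17 hrs compound exposure at 37C/5% CO2. Cells were seeded at 2,000 per well in 0.5% dialyzed FBS medium and preincubated 5 hrs.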

A short description of test [3]: qHTS assay to identify small molecule antagonists of the estrogen related receptor (ERR) signaling pathway from Tox21 library (AID 1224848). Further: nearly all actives have a fitted effect of over 50% in size. Further: potency means the concentration at half of the fitted maximal effect. Put shortly: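 ERR cell line, 2,000 cells/well. 6 h settle, then compound (DMSO) added; 18 h at 37 C; ONE-Glo luminescence after 30 min RT.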
Test [4] in a line: qHTS assay to identify small molecule agonists of the estrogen related receptor (ERR) signaling pathway from Tox21 library (AID 1224849; calls by dose curve; further: nearly all actives have a fitted effect of over 15% in size). Particulars: ERR reporter cell line, ONE-Glo luciferase, 18 h; at 92.4 µM (top of the series) unless noted. In short, it runs like this: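 Luminescence readout (ONE-Glo, 30 min RT) after 18 h compound exposure at 37 C of NTP-supplied ERR reporter cells; cells were plated 6 h before compound addition by pin tool.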

Test [5] is described as follows: qHTS RealTime-Glo MT Cell Viability Assay in HepG2 cells - 24 hour (AID 1224867). Further: nearly all actives have a fitted effect of over 50% in size. Further: potency means the concentration at half of the fitted maximal effect. Put shortly: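 Tox21 10K library screened in qHTS format on HepG2 cells carrying RealTime-Glo reagents. Compounds were added after a 5 h preincubation, and the luminescent signal from continuous culture was measured repeatedly during 40 h treatment.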
Test [6] is described as follows: qHTS RealTime-Glo MT Cell Viability Assay in HEK293 cells - 32 hour (AID 1224868). Further: nearly all actives have a fitted effect of over 50% in size. Further: potency means the concentration at half of the fitted maximal effect. On activity change, negative = cytotoxic: top concentration of the series differs between compounds. In short, it runs like this:
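Luminescence generated by NanoLuc from substrate produced by living HEK293 cells served as the viability signal. Each value reflects the reading at its stated time point during continuous 40 h compound exposure at 37 C.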

Test [7] is described as follows: A CellTox Green Cytotoxicity Assay to monitor cytotoxicity in HEK293 cells - 0 hour (AID 1224869). Further: nearly all actives have a fitted effect of over 50% in size. In short, it runs like this: (§1)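 Read-out: fluorescence of a cell-impermeant cyanine dye staining DNA of dead cells, proportional to cytotoxicity. HEK293, 600 cells/well with reagent, compound (23 nL DMSO) added after 5 h; reads at 0, 8, 16, 24, 32, 40 h.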
The nature of test [8]: qHTS RealTime-Glo MT Cell Viability Assay in HepG2 cells - 40 hour (AID 1224870). Further: nearly all actives have a fitted effect of over 50% in size. Further: potency means the concentration at half of the fitted maximal effect. Put shortly: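 Real-time viability: cells seeded at 600 per well together with NanoLuc and cell-permeant prosubstrate, compounds added after 5 h incubation. Luminescence tracked at 0, 8, 16, 24, 32 and 40 h of exposure.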
The nature of test [9]: A CellTox Green Cytotoxicity Assay to monitor cytotoxicity in HEK293 cells - 40 hour (AID 1224871). Further: nearly all actives have a fitted effect of over 45% in size. Further: potency means the concentration at half of the fitted maximal effect. In short, it runs like this: as §1
Test [10] can be described thus: qHTS assay to identify small molecule agonists of H2AX - cell viability counter screen (AID 1224847; calls by dose curve; further: top concentration of the series differs between compounds; nearly all actives have a fitted effect of over 30% in size). Put shortly:
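Quantitative HTS viability measurement: CHO-K1 wild-type cells in serum (10% FBS) medium, short 3 hr drug exposure at 37C with 0.76% DMSO, CellTiter-Glo luminescent detection.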

Values without a mark were called inactive. Records with an inconclusive call do not appear. Calls of active or inactive are those of the source. Unless noted, the call rests on the fitted dose curve; in most records, active means well fitted curve in the direction sought with a large enough effect in the repeat runs; inconclusive means weak or mixed curves; inactive means no such curve, though single readings can be large; an effect the other way counts as inactive or inconclusive.
On the % scale 0 is the no-effect control and ±100 the full control effect.

Turning to `CC1(C)COCN1`, the Potency result in [1], in test [3], in [5] and in test [6] was “inactive” in each case. Moreover, in test [2], the molecule was classed as inactive. Besides, the activity change, positive = activation in test [4] was 5.19%.

As to `CNCC[C@H](Oc1cccc2ccccc12)c1cccs1`, the Potency entry in [1] and in test [7] was “inactive” each time. Moreover, the call in [2] was inactive. For the same molecule, the activity change, positive = activation in [4] is -62.1% [at 42.5 µM]. Moreover, the Potency in [5], in test [6] and in test [8] was 23.9 µM (active) in each case.

Consider `CCNc1nc(NC(C)CC)nc(OC)n1` (stereo unspecified), for which the Potency result in test [1], in [3], in test [5], in test [6], in [7] and in [8] was “inactive” throughout. Also, the Potency result in test [9] is “inactive”. Besides, the molecule was classed as inactive in test [2]. The activity change, positive = activation in [4] was 10.4%.

`Cc1nc(Nc2ncc(C(=O)Nc3c(C)cccc3Cl)s2)cc(N2CCN(CCO)CC2)n1`: the Potency was 55.2 µM (active) in test [1], 8.41 µM (active) in test [3] and 30.1 µM (active) in test [6]. Moreover, the result in test [2] was inactive. In addition, in test [4], the activity change, positive = activation was -44.6% [at 42.5 µM]. The Potency entry in test [7] and in test [9] was “inactive” each time.

For the molecule `CC(C)CCOCCC(C)C`, the Potency result in [1], in test [3], in test [5], in [6], in [7] and in test [8] was “inactive” throughout. Moreover, in [9], the Potency result was “inactive”. Also, the call in test [2] was inactive. Moreover, in test [4], the activity change, positive = activation was -1.03%.

For the molecule `CCN(CC)CCOc1ccc(C(O)(Cc2ccc(Cl)cc2)c2ccc(C)cc2)cc1` (stereo unspecified), the Potency in test [1] is 49.2 µM (active); in test [3] it was 29.8 µM (active); in [5], 23.9 µM (active); in [6] it was 16.9 µM (active); in test [8], 15.1 µM (active); in test [9], 23.9 µM (active). Moreover, in [2], the outcome was inactive. Moreover, the activity change, positive = activation in test [4] was -61% [at 42.5 µM]. Further, the Potency result in [7] is “inactive”.

As to `C=C(C)CCCC`, the Potency result in test [1], in test [3], in [5], in [6], in test [7] and in test [8] was “inactive” each time. Further, the Potency entry in [9] is “inactive”. The call in test [2] was inactive. The activity change, positive = activation in test [4] was 6.79%.

With `CCCC(O)C(O)CO` (stereo unspecified), the Potency entry in test [1], in [5], in test [6], in test [7], in [8] and in test [9] was “inactive” in each case. In addition, the molecule was classed as inactive in test [2].

Regarding `CCOC(/C=C(\C)CCC=C(C)C)OCC`, the Potency entry in [1], in [3], in test [5], in [6], in [7] and in test [8] was “inactive” each time. In addition, in test [9], the Potency entry was “inactive”. Moreover, the call in [2] was inactive. In addition, the activity change, positive = activation in test [4] is 4.73%.

Take `CCCCCCCCCCCCCCNCCO`: the Potency was 43.8 µM (active) in [1], 13.4 µM (active) in [5], 10.7 µM (active) in [8] and 19 µM (active) in [9]. Moreover, in test [2], the molecule was called inactive. Moreover, the Potency entry in test [7] is “inactive”.

`CCc1cccc(C)c1`: the Potency result in test [1], in test [5], in [6], in test [7] and in test [8] was “inactive” each time. Besides, the outcome in test [2] was inactive.

Regarding `CC1CNCC(C)O1` (stereo unspecified), the Potency result in test [1], in [5], in test [6], in test [7], in test [8] and in [9] was “inactive” in each case. Besides, in test [2], the molecule was called inactive.

With `CC(C)(C)c1cc(CCC(=O)NCCCCCCNC(=O)CCc2cc(C(C)(C)C)c(O)c(C(C)(C)C)c2)cc(C(C)(C)C)c1O`, the Potency result in [1], in test [10], in [7], in [8] and in [9] was “inactive” each time. Further, the molecule was called inactive in [2].

For the molecule `O=C(O)c1cccc(Cl)n1`, the Potency entry in test [1], in test [5], in test [6] and in test [8] was “inactive” each time. In [2], the molecule was classed as inactive.

For `CCOC(=O)COc1ccc(C)cc1`, the Potency result in test [1], in test [5], in [6], in test [7], in test [8] and in test [9] was “inactive” in each case. In test [2], the call was inactive.

`NCCCC(O)(P(=O)(O)O)P(=O)(O)O`: the Potency result in test [1], in test [5], in test [6], in test [7], in test [8] and in test [9] was “inactive” throughout. For the same molecule, the molecule was classed as inactive in [2].

`COc1ccc2sc(C(=O)Nc3nnn[nH]3)c(OC(C)C)c2c1`: the Potency result in test [1], in [5], in test [7] and in test [8] was “inactive” each time. Moreover, the result in test [2] was inactive. Besides, the Potency in test [3] is 24.2 µM (active); in [6], 27.4 µM (active). Further, in test [4], the activity change, positive = activation was -42.5%.

For the molecule `C[C@@H]1CC[C@H]2C(C)(C)[C@H]3C[C@@]12CC[C@@]3(C)O`, the Potency result in test [1], in test [3], in [5], in [7] and in test [8] was “inactive” each time. Further, the molecule was classed as inactive in test [2]. Further, in test [4], the activity change, positive = activation was -6.53%. Also, the Potency in test [9] was 38.8 µM (active).

Turning to `Cc1cc(=O)[nH]c(=O)[nH]1`, the Potency result in test [1], in test [10], in test [5], in test [7], in test [8] and in test [9] was “inactive” in each case. The molecule was called inactive in test [2].

With `COc1cccc(OC)c1O`, the Potency result in [1], in [10], in [5], in test [7], in test [8] and in test [9] was “inactive” throughout. Further, the result in test [2] was inactive.

With `C[Si](C)O[Si](C)C`, the Potency result in test [1], in test [5], in [6], in test [7], in test [8] and in test [9] was “inactive” each time. In addition, the call in test [2] was inactive.

In the case of `CC(=O)c1ccccc1N`, the Potency result in test [1], in test [10], in test [5], in test [7], in test [8] and in test [9] was “inactive” each time. Further, the call in [2] was inactive.

As for `CCN1CCN(c2cc(-c3ccc(F)cc3)c3c(n2)CCCCCC3)CC1`, the activation (H2AX phosphorylation) in test [1] was 3.44% [at 31.6 µM]. The activation in test [2] was 1.71% [at 15.8 µM]. In addition, the activity, negative = inhibition in [3] is -10.2% [at 19 µM]. Also, the activity change, positive = activation in test [4] is -5.69% [at 19 µM]. In test [5], the activity change, negative = cytotoxicity is -8.27% [at 15.8 µM]. The values for the activity change, negative = cytotoxic in [6] and in test [8] were -11.6% [at 15.8 µM] and -8.41% [at 15.8 µM], respectively. In addition, the cytotoxicity in test [7] is -14.4% [at 15.8 µM]. In test [9], the cytotoxicity increase was 9.69% [at 15.8 µM].

Take `CCCCN(C)C`: the Potency entry in test [1], in test [5], in [6], in [7], in [8] and in test [9] was “inactive” in each case. In [2], the outcome was inactive.

`CN(C)CCN1CCOCC1`: the Potency entry in test [1], in test [5], in test [6], in test [7], in [8] and in [9] was “inactive” in each case. The molecule was classed as inactive in test [2].

For `CC(C)(C)C1=CC(=O)C=C(C(C)(C)C)C1=O`, the Potency entry in [1], in test [5], in test [6], in test [7] and in test [8] was “inactive” each time. Besides, the molecule was classed as inactive in [2].

For the molecule `Cc1c(C)n(Cc2ccccc2)c2ccc(C(=O)OCCN(C)C)cc12`, the Potency was 6.19 µM (active) in test [1] and 23.9 µM (active) in [8]. Besides, in test [2], the call was inactive. Besides, the Potency entry in [3] and in [7] was “inactive” throughout. Besides, in test [4], the activity change, positive = activation is -7.81% [at 42.5 µM].

As to `CC(C)OC(=O)c1cc(C(=O)OC(C)C)cc([N+](=O)[O-])c1`, the Potency result in test [1], in [3], in test [5], in test [7] and in [8] was “inactive” each time. The outcome in test [2] was inactive. Also, the activity change, positive = activation in test [4] was -0.42%.

Regarding `CC1CCCCN1CCCOC(=O)c1ccc(OC2CCCCC2)cc1` (stereo unspecified), the Potency result in test [1] and in test [7] was “inactive” each time. Further, the molecule was called inactive in test [2]. Also, the Potency is 11.9 µM (active) in test [3] and 21.3 µM (active) in [6]. Also, the activity change, positive = activation in test [4] is -35.8% [at 42.5 µM].

For `CCCCCCCCCCCCCCCC`, the Potency entry in [1], in [3], in test [5], in test [7], in test [8] and in [9] was “inactive” each time. In test [2], the outcome was inactive. In addition, in [4], the activity change, positive = activation was 3.33%.
